D1 antagonist: Antagonist of Human D 1 Dopamine Receptor: qHTS; D(1A) dopamine receptor (Homo sapiens), P21728; HEK293 TREx D1 cells, calcium flux, dopamine EC80; hits give low values; activity change, negative = inhibition, % at 10 µM; 360,000 tested, 3.2% active; in the data active = activity change below about -30%; also: % is scaled to controls: 0 for no effect and ±100 for the full control effect
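Tetracycline-induced HEK293 T-REx cells with force-coupled D1 receptor were loaded with a no-wash calcium dye. Compound was added after a 10 s baseline and read kinetically for 180 s; EC80 dopamine was then added and calcium flux followed another 180 s.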
D1 ag: Allosteric Agonists of the Human D1 Dopamine Receptor: qHTS; activation, % at 2 µM; HEK293 T-REx D1 cells, calcium flux, agonist mode; D(1A) dopamine receptor (Homo sapiens), P21728; 360,000 tested, 1% active; also: 0% is about no effect
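Inducible HEK293 T-REx D1 cells, force-coupled to calcium signalling, were plated at 4000 cells/well with tetracycline and held overnight at 30 C. After no-wash calcium dye loading, compound-evoked calcium rise over 180 s flagged agonists.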
TRHR enhancer: qHTS for Small Molecule Agonists and Allosteric Enhancers of Human TRH Receptor: Primary Screen for Enhancers. Thyrotropin-releasing hormone receptor (Homo sapiens), P34981. AID 493056, 2011. enhancement, % at 2 µM. TRHR cells, fluo-8 calcium fluorescence, EC20 TRH enhancement. 360,000 tested, 0.66% active; in the data active = enhancement above about 30%; also: 0% is about no effect
Target sequence (P34981 whole entry, looked up): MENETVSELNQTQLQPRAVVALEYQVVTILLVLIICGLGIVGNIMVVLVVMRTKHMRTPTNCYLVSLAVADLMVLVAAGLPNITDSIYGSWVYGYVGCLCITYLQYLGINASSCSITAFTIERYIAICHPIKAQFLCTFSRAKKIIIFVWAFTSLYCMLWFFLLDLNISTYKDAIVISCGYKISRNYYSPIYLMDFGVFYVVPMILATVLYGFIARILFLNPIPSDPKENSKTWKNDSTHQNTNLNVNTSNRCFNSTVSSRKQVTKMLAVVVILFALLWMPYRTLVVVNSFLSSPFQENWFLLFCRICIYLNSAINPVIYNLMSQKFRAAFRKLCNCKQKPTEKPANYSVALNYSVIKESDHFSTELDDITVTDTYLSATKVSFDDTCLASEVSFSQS
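Enhancer read-out: after compound pinning and an initial kinetic agonist-mode read, an EC20 of TRH (10 nM final) was injected and fluo-8 calcium signal (Ex 480/Em 530) followed at 1 s/cycle for 100 cycles in TRHR-expressing cells.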
D1 PAM: Potentiators of Human D1 Dopamine Receptor: qHTS. potentiation, % at 10 µM. HEK293 TREx D1 cells, calcium flux, dopamine EC20 potentiation. AID 504651, 2011. D(1A) dopamine receptor (Homo sapiens), P21728. 360,000 tested, 0.036% active; in the data active = potentiation above about 30%; also: 0% is about no effect
TRHR agonist: qHTS for Small Molecule Agonists and Allosteric Enhancers of Human TRH Receptor: Primary Screen for Agonists; Thyrotropin-releasing hormone receptor (Homo sapiens), P34981; TRHR cells, calcium flux fluo-8, FDSS agonist mode; activation, % at 2 µM; 360,000 tested, 0.18% active; AID 493084, 2011; also: 0% is about no effect
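Fluo-8-loaded TRHR cells; 10 s baseline, compound added, kinetic Ca2+ fluorescence read 1/s, agonist mode.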
* = called active by the depositor; ! = not confirmed by another sample. This is a sample that favours compounds with a hit; in the whole collection about 4.7% have one here. Rule as the data show it, unless noted: active = activation above about 30%; inactive = the rest.

SMILES | D1 antagonist | D1 ag | TRHR enhancer | D1 PAM | TRHR agonist
Cc1sc2ncn(CC(=O)N3CCC(C(N)=O)CC3)c(=O)c2c1S(=O)(=O)N1CC(C)CC(C)C1 (configuration not stated) | -1.7 | 3.2 | -1.1 | -2.8 | -0.2
CCOCCCNC(=S)N1CCCN(c2nc3cc(C)c(C)cc3cc2C#N)CC1 | -32.6* | 0.1 | 3.9 | -2.8 | -0.7
COc1cc(/C=C2/NC(=O)NC2=O)ccc1OCC(=O)Nc1ccc(F)cc1 | -70.8* | 3.6 | -6.5 | -10.5 | -0.2
Cc1ccc(NC(=O)c2ccc(CN3CCc4ccccc4C3)cc2)cc1 | -32.9* | 3.7 | 2.2 | -4.0 | 0.7
N#Cc1c(C(F)(F)F)cc(-c2cccs2)nc1SCC(=O)Nc1cccc(Br)c1 | -15.6 | 184.0* | 14.6 | 4.2 | 30.0*
COc1ccc(C2C(C(=O)c3ccccc3)N3c4ccccc4C=CC3C2[N+](=O)[O-])cc1 (configuration not stated) | -5.6 | 41.2* | 15.7 | -3.1 | 15.0
CCCN(C(=O)COC(=O)CCOc1ccccc1)c1c(N)n(Cc2ccccc2)c(=O)[nH]c1=O | 6.5 | 2.4 | -1.1 | -5.0 | 0.4
CC(C)CSC1=NSC2=NC(=O)/C(=C\c3coc4ccccc4c3=O)C(=N)N12 | -22.2 | 240.2* | -2.6 | -9.1 | 51.0*
CC(C)OCCCNC(=O)Cc1ccc(NC(=O)N2CCCCc3ccccc32)cc1 | 6.0 | 2.5 | 35.5* | -4.0 | 0.4
COc1ccc2oc(=O)c(C(=O)NCCc3c(C)[nH]c4c(C)cccc34)cc2c1 | 5.7 | -0.9 | 50.6* | -1.3 | -0.2
O=C(NNc1ccc([N+](=O)[O-])cc1)c1ccccc1F | -8.7 | 3.5 | -1.0 | -6.0 | 1.3
Cc1csc2ncnc(N3CCN(C(=O)Nc4ccc(OC(F)(F)F)cc4)CC3)c12 | -25.9 | 12.4 | 3.9 | -9.4 | -0.3
Cc1ccc(NC(=O)C2CCCN(S(=O)(=O)c3ccc4c(c3)CCCC(=O)N4)C2)cc1N(C)C (configuration not stated) | -6.7 | 0.6 | -9.0 | -5.2 | -0.7
c1ccc(COc2ccccc2CNC23CC4CC(CC(C4)C2)C3)cc1 | 4.9 | 49.1* | -2.1 | -3.8 | 6.6
CCCOc1ccccc1C(=O)Nc1ccc(S(=O)(=O)N2CCN(C)CC2)cc1 | -49.4* | 4.4 | -1.8 | -12.2 | 0.1
Cc1ccc(-c2ccc(SCC(=O)NC3CCCCC3)nn2)cc1 | 13.9 | -0.5 | -3.2 | -5.0 | -0.9
O=C(NCn1ccc(=O)[nH]c1=S)c1ccccc1 | -45.6* | 0.1 | 4.5 | 3.5 | -0.2
COc1cccc(-c2noc(C3CCCN(C(=O)CC(C)(C)C)C3)n2)c1 (configuration not stated) | -66.8* | 2.4 | 7.1 | -6.5 | -0.1
CC(=O)c1ccc(N2CCN(C(=O)Nc3cccc(F)c3)CC2)cc1 | -35.0*! | 4.9 | -0.9 | -4.5 | 0.6
N#Cc1cccc(Nc2ncnc3c2cnn3-c2cccc(Cl)c2)c1 | -48.6* | 0.5 | -4.4 | -3.8 | 0.2
O=C(NCC1COc2ccccc2O1)c1cc(S(=O)(=O)N2CCOCC2)c(Cl)cc1Cl (configuration not stated) | -6.6 | 7.7 | -7.8 | -0.5 | 0.0
CC(C)c1ccc(OCc2ccc(C(=O)N(C)C)o2)cc1 | -31.6* | 10.5 | -0.4 | -3.3 | 0.4
CCOC(=O)C1CCC(CN(Cc2c(Cl)cccc2Cl)S(=O)(=O)c2ccc(Cl)cc2)CC1 (configuration not stated) | 10.8 | 5.3 | 2.4 | -2.0 | 0.7
CC(CC(=O)N1CCN(c2ccccc2F)CC1)c1ccccc1 (configuration not stated) | -32.1* | 4.1 | -2.6 | 2.1 | -0.1
CCC(COC)NC(=O)CCc1nnc(Cc2c[nH]c3ccccc23)o1 (configuration not stated) | 1.9 | 1.2 | 0.8 | 1.3 | 0.9
SMILES | D1 antagonist | D1 ag | TRHR enhancer | D1 PAM | TRHR agonist
CC1(c2cccc(Br)c2)NC(=O)N(CC(=O)N2CCN(C(=O)c3ccco3)CC2)C1=O (configuration not stated) | -4.0 | 2.3 | -12.6 | 0.0 | 0.0
COc1ccc(NC(=O)COC(=O)c2ncc(Cl)c(Cl)c2Cl)c(OC)c1 | -41.1* | 0.4 | 2.0 | -2.1 | 0.0
Cc1ccc(C)c(NC(=O)c2nn(C)c3c2CS(=O)(=O)c2ccccc2-3)c1 | -13.9 | -0.9 | -21.6 | -5.0 | -0.1
C/C(=N\NS(=O)(=O)c1ccccc1)c1ccccc1 | 2.0 | 1.2 | 3.6 | -0.5 | 0.1
O=C(COc1ccc(F)cc1)NNC(=O)c1cc2ccccc2oc1=O | -30.0* | 0.7 | -2.6 | -9.2 | 0.0
COc1ccccc1C1CC(c2cccc(NS(C)(=O)=O)c2)=NN1S(=O)(=O)c1ccccc1 (configuration not stated) | -3.8 | 9.4 | 30.7* | -3.9 | 0.5
C/C(=N/NS(=O)(=O)c1cccc([N+](=O)[O-])c1)c1ccc2c(c1)OCO2 | -26.6 | 8.4 | -4.4 | 5.2 | 0.5
CC(=O)Nc1cc(C(=O)N2CCOCC2)ccc1S(=O)(=O)c1ccc(C)cc1 | -31.5* | 0.6 | 1.4 | 1.7 | 0.3
CCN(Cc1ccccc1)S(=O)(=O)c1ccc(S(=O)(=O)N(Cc2cccc(OC)c2)CC2CCCO2)cc1 (configuration not stated) | 12.2 | 31.4* | 4.2 | -3.0 | 6.2
O=C(O)c1cc(-c2ccc(Br)s2)nc2ccccc12 | -0.1 | 1.6 | 1.8 | 2.2 | -0.2
Cc1nc2c(-c3ccccc3)c(C)[nH]n2c(=O)c1Cc1ccc(Br)cc1 | 1.1 | -0.6 | 0.9 | -3.4 | -0.5
Cc1ccc(CNc2nc3c(S(=O)(=O)c4ccccc4)nnn3c3ccsc23)cc1 | 6.7 | 2.7 | -0.9 | -0.1 | 0.7
S=C(Nc1cc(Cl)cc(Cl)c1)NC1CCN(Cc2ccccc2)CC1 | -15.3 | 18.7 | -5.1 | 0.8 | 2.2
CN(Cc1ccsc1)C(=O)CCc1nnc(Cc2c[nH]c3ccccc23)o1 | 1.7 | 0.1 | 36.0* | -2.4 | -0.1
Cc1cccc(Cn2cc(S(=O)(=O)c3ccccc3)c(=O)c3cc(F)c(N4CCOCC4)cc32)c1 | -5.2 | -2.1 | 37.8* | -2.6 | 1.1
CC(/C=N/NC(=O)c1ccncc1)=C\c1ccccc1 | -9.8 | 3.4 | -3.4 | -1.7 | 1.6
O=c1cc(NS(=O)(=O)c2ccccc2)nc(SCc2ccc(Cl)cc2)[nH]1 | -35.9* | 18.0 | 2.9 | -6.0 | -0.5
O=C(c1ccccc1F)N1CCN(C2CCC(c3ccccc3)CC2)CC1 (configuration not stated) | -26.0 | -0.2 | 2.5 | -3.2 | -0.7
CCCCc1nn2c(=O)cc(COC(=O)c3cccc(NC(=O)c4cccc(Cl)c4)c3)nc2s1 | 14.9 | 2.2 | -2.0 | -0.2 | -0.2
